proKLK7 act – activates the human kallikrein-7 zymogen | P49862 | purified proKLK7, EDANS-DABCYL substrate fluorescence; 100% is mature enzyme control, 0% vehicle | activation, % at 7 µM | hit rate 0.9% among 370,000;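 active = activation above the mean of all tested compounds plus 3 SD, computed per campaign excluding outliers beyond control limits, cut at about 13% in these data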
Target sequence (P49862 whole entry, looked up): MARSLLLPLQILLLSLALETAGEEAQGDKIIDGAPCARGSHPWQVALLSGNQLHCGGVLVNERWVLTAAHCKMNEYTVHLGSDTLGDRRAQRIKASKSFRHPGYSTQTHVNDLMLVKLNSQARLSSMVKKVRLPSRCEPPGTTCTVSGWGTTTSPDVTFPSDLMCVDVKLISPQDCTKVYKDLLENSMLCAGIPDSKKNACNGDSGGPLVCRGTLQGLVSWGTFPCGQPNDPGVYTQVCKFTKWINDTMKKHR
rCAG binder – molecules binding r(CAG) RNA repeats; r(CAG) RNA repeat, TO-PRO-1 dye displacement fluorescence; inhibition, % at 3 µM; hit rate 1.3% among 370,000;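 active = inhibition above the plate cutoff, the mean of all test compounds on that plate plus 3 SD, cut at about 35% in these data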;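 note: higher means more dye released from RNA so lower well fluorescence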
AHR act – activators of human aryl hydrocarbon receptor. activation, % at 5 µM. AHR-responsive luciferase reporter cells, luminescence. AID 2796. hit rate 2.5% among 320,000. P35869; in the data active = activation above about 47%
ADAM17 inh – inhibits human ADAM17 | recombinant ADAM17, EDANS/DABCYL FRET peptide cleavage | inhibition, % at 6.95 µM | hit rate 0.83% among 370,000 | P78536 | AID 720648;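 active = inhibition above the mean of compounds lying between control limits plus 3 SD, set per campaign, cut at about 8.5% in these data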
GRIN3A LBD mod – modulates the human NR3A ligand-binding domain; Tm shift relative to glycine control, % at 25 µM; NR3A LBD differential scanning fluorimetry, Tm shift; 0% = protein alone, 100% = glycine-bound protein; hit rate 2.5% among 340,000;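 active = melting temperature shift of at least 10% of the positive control shift, at one fixed dose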
ADAM10 inh – inhibitors of human ADAM10. recombinant ADAM10, EDANS/DABCYL FRET peptide cleavage, 3 h. inhibition, % at 7 µM. hit rate 0.62% among 370,000. O14672;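 active = inhibition above a per-campaign cutoff equal to the mean of compounds falling between control-based bounds plus 3 SD, cut at about 20% in these data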
ADAM10 confirm – confirmation of inhibitors of human ADAM10. shares compounds with ADAM10 inh. ADAM10 QFRET peptide cleavage, EDANS fluorescence. inhibition, % at 6.95 µM. hit rate 1% among 2,100. AID 743208;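 active = inhibition above about 20% chosen separately for each screening run, limit read from the data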
ADAM17 counter – counter-screen for ADAM10 exosite inhibitors: inhibitors of human ADAM17; shares compounds with ADAM10 inh; ADAM17 QFRET peptide cleavage, EDANS fluorescence; inhibition, % at 6.95 µM; hit rate 0.5% among 2,100;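 active = mean triplicate inhibition above the solvent-only control wells' mean plus 3 SD, cut at about 12% in these data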
Numbers stand for hits; n = inactive; x = no result given; ! = not confirmed by another sample. The list is not random: actives were taken first. Their share in the collection is about 7%.

SMILES	proKLK7 act	rCAG binder	AHR act	ADAM17 inh	GRIN3A LBD mod	ADAM10 inh	ADAM10 confirm	ADAM17 counter
COC(=O)C1CN(Cc2ccc(C)cc2)CCS(=O)(=O)N1Cc1cn(Cc2ccccc2)nn1 (centres undefined)	n	n	x	n	x	n	x	x
CC1(C)O[C@@H]2C[C@H]3[C@@H]4CCC5=CC(=O)C=C[C@]5(C)[C@@]4(F)[C@@H](O)C[C@]3(C)[C@]2(C(=O)CO)O1	n	n	n	n	n	n	x	x
COc1ccc(C(C#N)N2N=C(C)CC2c2ccccc2)cc1 (centres undefined)	n	n	n	n	n	n	x	x
COc1cc(OC)cc(C(C)c2ccc(-c3ccccc3)cc2)c1 (centres undefined)	x	x	x	n	x	n	x	x
COC(=O)c1ccc(-c2cc3onc(-c4ccccc4)c3c(=O)n2C)cc1	n	n	n	n	n	71.3	24.6	n
COC(=O)c1cc(NC(=O)Nc2cccc(Cl)c2)ccc1Cl	n	n	n	n	38.2	20.2	n	n
COC(=O)c1cc2c(c3c4cc(F)ccc4n(S(=O)(=O)c4cccc(C)c4)c13)C(=O)N(c1ccc(OC)cc1)C2	n	n	x	n	x	n	x	x
COc1ccc(C(=O)NC(=S)Nc2ccccc2[N+](=O)[O-])cc1OC	n	n	n	n	n	n	x	x
CC(C)(C)CC(C)(C)NC(=O)CSCC(=O)Nc1ccc2ccccc2c1	n	n	n	n	n	24.8	n	n
O=C(NCCOc1ccccc1)c1cccc(S(=O)(=O)N2CCN(Cc3ccccc3)CC2)c1	n	n	x	n	x	24	n	n
CCN=C1NC(c2ccc(F)cc2)C(C(=O)OC)=C(C)N1Cc1cccc(C(F)(F)F)c1 (centres undefined)	n	n	x	n	x	n	x	x
Clc1ncccc1-c1nc2ccccc2s1	n	n	n	n	n	n	x	x
CN1C(=O)Cc2cc(S(=O)(=O)N3CCN(c4ccc(Cl)cc4)CC3)ccc21	n	n	n	n	n	21.0	n	n
CC(=O)Nc1cccc(C(=O)OC(C(=O)c2ccc(C)cc2)c2ccccc2)c1 (centres undefined)	n	n	n	n	n	25	n	n
Cc1ccc(S(=O)(=O)c2ccc(NC(=O)c3c(F)cccc3F)cc2)cc1	n	n	n	n	n	23.9	n	n
CSc1ccccc1NC(=O)C(=O)c1c[nH]c2ccccc12	n	n	48.4	n	21.4	22.3	n	n
Cc1ccc(/C=C/C(=O)Nc2ccc(S(=O)(=O)Nc3onc(C)c3C)cc2)cc1	n	68	n	n	n	21	n	n
CCC(=O)Nc1ccc2c(c1)C(=O)N(C)[C@@H]1CC[C@@H](CC(=O)NCc3ccc(OC)cc3)O[C@H]1CO2	n	n	x	n	x	n	x	x
Cc1ccc(C(=O)NNC(=O)c2ccccc2-n2cccc2)cc1	n	n	n	n	n	n	x	x
Nc1nnc(-c2ccccc2F)s1	n	n	n	n	n	n	x	x
O=C(Nc1cnccn1)Nc1ccccc1Cl	n	n	n	n	n	n	x	x
OCCN1CN(c2ccccc2)C(=S)N(c2ccccc2)C1	n	n	x	n	x	n	x	x
CC(C)(C)OC(=O)NCc1cc(F)ccc1/C=C/S(=O)(=O)NCc1ccccc1	n	n	x	n	x	n	x	x
CCC(CC)N1CCN(C(=O)c2cc(OC)c(OC)c(OC)c2)CC1	n	n	n	n	n	n	x	x
CCOC(=O)CC1(CCc2ccccc2)Oc2ccccc2O1	n	n	x	n	x	n	x	x
SMILES	proKLK7 act	rCAG binder	AHR act	ADAM17 inh	GRIN3A LBD mod	ADAM10 inh	ADAM10 confirm	ADAM17 counter
O=C(N[C@@H]1CCC(=O)N(CC[C@H](Oc2ccccc2)c2ccccc2)CC1)OCc1ccccc1	n	n	n	n	n	20	n	n
COc1ccccc1CCC[C@@H](CCS(=O)(=O)C(C)C)CC1CCCCC1	n	n	x	n	x	n	x	x
COc1ccc(S(=O)(=O)NCc2ccccn2)cc1Br	n	n	n	n	n	23	n	n
COc1ccc(CCNC(=S)NC(=O)c2cccc(Cl)c2)cc1OC	n	n	n	n	n	n	x	x
COc1ccc(OC)c(/C=N/NC(=O)c2cccc3ccccc23)c1	n	n	n	n	n	n	x	x
O=C(Nc1cccc(F)c1)Nc1cccc(Cl)c1	n	n	n	n	42.0	23.3	n	n
CN(C(=O)c1cncc(Br)c1)c1c(N)n(Cc2ccccc2)c(=O)[nH]c1=O	n	n	n	n	n	81.7	n	n
O=C(Nc1ccc([N+](=O)[O-])cc1)N1CCc2ccccc2C1	n	n	n	n	n	22	n	n
FC(F)(F)c1cc(C(F)(F)F)n2nc(-c3sccc3-n3cccc3)cc2n1	n	n	n	n	n	n	x	x
COc1ccc(Nc2nc(NCCO)nc(N3CCCC3)n2)cc1	n	n	n	n	n	n	x	x
Cc1ccc(C)c(NS(=O)(=O)c2cc(C(=O)NCCC3=CCCCC3)ccc2C)c1	n	n	n	n	n	20.1	n	n
Cc1ccc2oc(=O)c(/C=C(\O)c3ccco3)nc2c1	n	n	n	n	n	21.3	n	n
Cc1ccccc1CN(c1ccc(C(=O)Nc2ccccc2C(=O)NCc2ccco2)cc1)S(C)(=O)=O	n	n	n	n	n	25.9	19.9	n
CCOC(=O)c1cc(-c2ccccc2C)n(CC2CC(c3ccc(OC)cc3)=NO2)n1 (centres undefined)	n	n	n	n	n	23	n	n
O=C(CCC(=O)Nc1ccccc1Cl)NNC(=S)Nc1ccccc1C(F)(F)F	n	n	n	n	n	28.3	n	n
COc1ccc(N2Cc3ccc(OC)c(OC)c3C2=O)cc1	n	n	n	n	n	n	x	x
O=C(CC(c1ccccc1)c1ccccc1)Nc1ccc(Cl)cn1	n	n	n	14	n	23	n	n
CC1(c2nnc(Cc3ccccc3)o2)CC(c2ccc(Cl)cc2)=NO1 (centres undefined)	n	n	n	n	n	n	x	x
O=C(C1CC1)N1CCN(c2ccc([N+](=O)[O-])cc2)CC1	n	n	n	n	n	n	x	x
CC1=NNC(=O)/C1=C\c1cn(-c2ccccc2)nc1-c1ccccc1	n	n	n	16.1	n	23.9	n	n
COCCOC(=O)C1=C(C)NC(C)=C(C(=O)OC(C)C)C1c1cccc([N+](=O)[O-])c1 (centres undefined)	n	n	n	n	n	22.3!	n	n
Cc1ccc(C=Nn2c(-c3n[nH]c4c3CCC4)n[nH]c2=S)o1	n	n	x	n	x	n	x	x

Source: PubChem (several laboratories)
